We go through eight molecules from PubChem BioAssay (NCATS).

Values without a mark were called inactive. Inconclusive results are not listed. Active and inactive are the calls of the source. Unless noted, calls follow the shape of the dose curve; as a rule, active = well fitted curve in either direction with a large enough effect (not every such curve was filed as active); inconclusive = small, poorly fitted or top-dose-only effect, or another doubt; inactive = flat fitted curve, though single readings scatter. Bounds are passed on as bounds.

Test [1] concerns the target Lysosomal acid glucosylceramidase (Homo sapiens) (UniProt P04062). The test can be described thus: Glucocerebrosidase-p2 (AID 348; in the data active = potency below about 10 µM; also: potency is read from the fitted curve at half-maximal effect). To be noted: purified GBA, blue fluorogenic substrate, 40 min. A digest of the protocol: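 Normal human glucocerebrosidase (0.2 nM) with blue fluorogenic substrate (80 uM final) in citrate/phosphate pH 5.9 with 10mM sodium taurocholate, 0.01% tween-20; 40 min RT, NaOH/glycine stop; fluorescence Ex 365/Em 440; AC50 from a titration from 0.6 nM upwards.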

A short description of test [2]: AP1 Signaling Pathway (AID 357).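 Also: ME-180 reporter cells stimulated with EGF at its EC50 level; % is scaled to controls: 0 for no effect and ±100 for the full control effect.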 As to conditions: ME-180 AP-1-bla reporter, EGF-induced, beta-lactamase ratio, 5 h; at 7.69 µM (top of the series) unless noted. An outline of the steps:
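In this screen, ME-180 cells in Opti-MEM with 0.5% dialyzed FBS received EC50 EGF and compound titrations for 5 h. AP-1 reporter beta-lactamase was detected via CCF4 ratio, giving AC50 for positive and negative modulators.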

For test [3], the target named is Cytochrome P450 1A2 (Homo sapiens) (UniProt P05177). The test can be described thus: p450-cyp1a2 (AID 410; calls by dose curve; also: potency is read from the fitted curve at half-maximal effect). To be noted: recombinant CYP1A2, luciferin-ME demethylation, luminescence; series mostly up to 11.4 µM. An outline of the steps:
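O-Demethylation of luciferin 6' methyl ether by human CYP1A2 is monitored as luciferase luminescence. Substrate sits at Km (100uM); enzyme is 20nM. Values are scaled to 57 uM furafylline as maximal inhibition.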

The nature of test [4]: NFAT Signaling Pathway (AID 444).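 Also: carbachol stimulus at about its EC50 of 1 µM final; % is scaled to controls: 0 for no effect and ±100 for the full control effect.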 To be noted: Jurkat NFAT-bla M1, carbachol, beta-lactamase ratio, 5 h; at 7.69 µM (top of the series) unless noted. An outline of the steps: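 Read-out: CCF4 FRET ratio (460 nm/530 nm) after 1 h RT dye loading, used for %activity and AC50 from titration series. Cells: Jurkat NFAT-β-lactamase/M1 line, treated with compound plus 1 uM carbachol for 5 h, 37 °C.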

Test [5] deals with Glucocorticoid receptor (Homo sapiens) (UniProt P04150). The test can be described thus: GR-GFP Redistribution (AID 450;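 active = compounds whose dose series gives a full or clear partial fitted curve of increased nuclear translocation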; also: potency is read from the fitted curve at half-maximal effect). To be noted: U2OS GR-GFP nuclear translocation, laser cytometry, 2 h.
The target is the same in test [6]. The test can be described thus: GR-EFC Redistribution (AID 451; calls by dose curve; also: potency is read from the fitted curve at half-maximal effect). As to conditions: CHO-K1 GR-EFC translocation, beta-gal luminescence, 2 h. An outline of the steps: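 Translocation of GR-ED fusion to nuclear EA restores b-gal, read by luminescence after 1 h room-temperature detection. Engineered CHO-K1 biosensor cells, 1,000/well, exposed 2 h at 37 C to titrations up to 46 uM final.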

Test [7] concerns the target Mitogen-activated protein kinase 10 (Mus musculus) (UniProt Q61831). Put plainly: JNK3 AlphaScreen Assay (AID 530).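 Also: kinase came from lysate of stimulated human HepG2 cells; signal reports phosphorylation of biotinylated GST-cJun 1-79 at Ser73 with 10 µM ATP; % is scaled to controls: 0 for no effect and ±100 for the full control effect.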 To be noted: JNK3 lysate, c-Jun phosphorylation; series mostly up to 11.4 µM. An outline of the steps:
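qHTS titrations with 15 min compound pre-incubation before adding ATP (10 uM final). Read-out: AlphaScreen of Ser73-phosphorylated biotin-GST-cJun using HepG2 lysate JNK3 activated by IL-1β and TNFα.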
A general note: Alpha assays give light when donor and acceptor beads are brought close together.

Test [8] addresses 3',5'-cyclic-AMP phosphodiesterase 4B (Homo sapiens) (UniProt Q07343). Put plainly: qHTS Assay for Inhibitors of PDE-IV (AID 607; active = well fitted activation curve with a large enough effect in the main read-out, with a control signal flat, not every such curve was filed as active; also: % of control where 0% means no effect). To be noted: HEK293 ACTOne CNG channel cells, membrane potential fluorescence; series mostly up to 22.9 µM. An outline of the steps: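 Cell-based read-out of cAMP via a modified cyclic nucleotide-gated channel and membrane potential dye (535/590 nm) in HEK293 cells expressing PDE4 endogenously. Compounds tested up to 22.9 uM final; 100 uM RO 20-1724 reference.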
(In general: In qHTS, concentration-response curves come from the screen itself.)

The nature of test [9]: Stat Signaling Pathway (AID 446).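 Also: ME-180 cervical cancer cells given 40 pM IL-6 alongside compound; SIE-controlled beta-lactamase reporter measured as 460/530 nm FRET emission ratio; % is scaled to controls: 0 for no effect and ±100 for the full control effect.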 As to conditions: ME-180 (cervical carcinoma) SIE beta-lactamase reporter, IL-6 stimulated, 5 h; at 7.69 µM (top of the series) unless noted. An outline of the steps: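 FRET read-out (405 nm excitation, 460/530 nm emission) of a beta-lactamase reporter under a STAT-inducible element in ME-180 cervical carcinoma cells. Cells with compound receive 40 pM IL-6 for 5 h. Values are normalised to AC90 stimulation and AC90 JAK-inhibitor controls.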

The target in test [10] is Cytochrome P450 2C19 (Homo sapiens) (UniProt P33261). Put plainly: qHTS Assay for Inhibitors and Substrates of Cytochrome P450 2C19 (AID 899; active = well fitted curve in the direction sought with a large enough effect; an effect the other way counts as inactive or inconclusive; also: nearly all actives have a fitted effect of over 60% in size; also: potency is read from the fitted curve at half-maximal effect). To be noted: recombinant CYP2C19, luciferin-H EGE luminescence; series mostly up to 11.4 µM. An outline of the steps: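 Luminescence readout of luciferin formed from 10uM Luciferin-H EGE (KM level) by 5 nM CYP2C19 in 50mM KPO4. 60 min NADPH-driven reaction at 37C after 10 min compound preincubation; data scaled to 57uM ketoconazole inhibition.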

Test [11] addresses Cytochrome P450 2C9 (Homo sapiens) (UniProt P11712). Put plainly: qHTS Assay for Inhibitors and Substrates of Cytochrome P450 2C9 (AID 883; active = well fitted curve in the direction sought with a large enough effect; an effect the other way counts as inactive or inconclusive; also: potency is read from the fitted curve at half-maximal effect; nearly all actives have a fitted effect of over 60% in size). As to conditions: recombinant CYP2C9, luciferin-H luminescence, 60 min; series mostly up to 11.4 µM. An outline of the steps:
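Luminescent read-out of deoxyluciferin hydroxylation, normalized to 57uM sulphaphenazole (AC100). Reaction: 10nM enzyme, 100uM Luciferin-H (equal to KM), 25mM KPO4, 10 min compound preincubation, then 60 min with NADPH regeneration, both at 37C.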

Test [12] concerns the target Cytochrome P450 3A4 (Homo sapiens) (UniProt P08684). Put plainly: qHTS Assay for Inhibitors and Substrates of Cytochrome P450 3A4 (AID 884; active = well fitted curve in the direction sought with a large enough effect; an effect the other way counts as inactive or inconclusive; also: potency is read from the fitted curve at half-maximal effect; nearly all actives have a fitted effect of over 50% in size). To be noted: recombinant CYP3A4, Luciferin-PPXE luminescence; series mostly up to 57.1 µM. A digest of the protocol: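 Luminescent readout of luciferin produced by CYP3A4 (20 nM) dealkylation of Luciferin-PPXE, 25 uM (its KM). NADPH-driven reaction ran 60 min at RT after 10 min compound preincubation; data scaled to 57 uM ketoconazole as 100% inhibition.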

The target is the same in test [13]. Put plainly: qHTS Assay for Activators of Cytochrome P450 3A4 (AID 885; active = well fitted curve in the direction sought with a large enough effect; an effect the other way counts as inactive or inconclusive; also: nearly all actives have a fitted effect of over 65% in size). As to conditions: recombinant CYP3A4, Luciferin-PPXE luminescence, 60 min; series mostly up to 11.4 µM. An outline of the steps:
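Luminescent readout of luciferin formed from 25 uM Luciferin-PPXE (KM level) by 20 nM CYP3A4 in 200 mM KPO4, with 60 min NADPH-driven reaction at room temperature after 10 min compound exposure. Ketoconazole (57 uM) defined 100% inhibition.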

Chain of Cytochrome P450 1A2 (Homo sapiens) (P05177 whole entry, looked up): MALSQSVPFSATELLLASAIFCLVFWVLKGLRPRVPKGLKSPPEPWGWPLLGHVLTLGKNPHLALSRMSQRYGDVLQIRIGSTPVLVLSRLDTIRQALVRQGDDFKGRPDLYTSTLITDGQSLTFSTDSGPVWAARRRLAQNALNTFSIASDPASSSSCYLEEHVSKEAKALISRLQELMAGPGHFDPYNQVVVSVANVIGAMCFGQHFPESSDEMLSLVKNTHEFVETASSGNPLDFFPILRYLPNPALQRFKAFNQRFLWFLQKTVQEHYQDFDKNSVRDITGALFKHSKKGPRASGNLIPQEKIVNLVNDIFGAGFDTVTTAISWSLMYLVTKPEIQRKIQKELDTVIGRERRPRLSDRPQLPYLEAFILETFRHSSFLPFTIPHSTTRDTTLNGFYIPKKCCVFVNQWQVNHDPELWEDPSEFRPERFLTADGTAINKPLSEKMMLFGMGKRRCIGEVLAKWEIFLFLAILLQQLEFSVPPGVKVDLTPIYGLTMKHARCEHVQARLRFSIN
Chain of Glucocorticoid receptor (Homo sapiens) (P04150 whole entry, looked up, the tested form may be a part): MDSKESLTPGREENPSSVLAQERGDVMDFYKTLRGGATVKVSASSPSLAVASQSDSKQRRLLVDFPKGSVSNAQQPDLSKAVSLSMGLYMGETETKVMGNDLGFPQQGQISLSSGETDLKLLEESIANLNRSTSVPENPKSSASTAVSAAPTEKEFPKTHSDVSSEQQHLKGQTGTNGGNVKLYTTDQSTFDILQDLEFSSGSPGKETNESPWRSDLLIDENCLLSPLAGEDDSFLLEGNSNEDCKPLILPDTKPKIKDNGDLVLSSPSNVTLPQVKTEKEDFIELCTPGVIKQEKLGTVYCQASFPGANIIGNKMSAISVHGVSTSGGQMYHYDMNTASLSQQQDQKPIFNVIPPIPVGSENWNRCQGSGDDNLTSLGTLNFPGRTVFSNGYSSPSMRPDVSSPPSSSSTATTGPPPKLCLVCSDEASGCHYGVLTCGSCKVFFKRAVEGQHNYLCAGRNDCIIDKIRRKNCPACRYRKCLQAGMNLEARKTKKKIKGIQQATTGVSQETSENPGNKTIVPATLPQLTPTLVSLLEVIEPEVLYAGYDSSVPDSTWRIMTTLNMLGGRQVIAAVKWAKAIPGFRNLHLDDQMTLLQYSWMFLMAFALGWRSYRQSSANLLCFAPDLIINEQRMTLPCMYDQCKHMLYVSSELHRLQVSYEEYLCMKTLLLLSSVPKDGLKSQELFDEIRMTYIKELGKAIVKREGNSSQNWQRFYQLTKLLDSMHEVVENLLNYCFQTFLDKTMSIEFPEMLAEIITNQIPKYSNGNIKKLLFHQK
Chain of Lysosomal acid glucosylceramidase (Homo sapiens) (P04062 whole entry, looked up): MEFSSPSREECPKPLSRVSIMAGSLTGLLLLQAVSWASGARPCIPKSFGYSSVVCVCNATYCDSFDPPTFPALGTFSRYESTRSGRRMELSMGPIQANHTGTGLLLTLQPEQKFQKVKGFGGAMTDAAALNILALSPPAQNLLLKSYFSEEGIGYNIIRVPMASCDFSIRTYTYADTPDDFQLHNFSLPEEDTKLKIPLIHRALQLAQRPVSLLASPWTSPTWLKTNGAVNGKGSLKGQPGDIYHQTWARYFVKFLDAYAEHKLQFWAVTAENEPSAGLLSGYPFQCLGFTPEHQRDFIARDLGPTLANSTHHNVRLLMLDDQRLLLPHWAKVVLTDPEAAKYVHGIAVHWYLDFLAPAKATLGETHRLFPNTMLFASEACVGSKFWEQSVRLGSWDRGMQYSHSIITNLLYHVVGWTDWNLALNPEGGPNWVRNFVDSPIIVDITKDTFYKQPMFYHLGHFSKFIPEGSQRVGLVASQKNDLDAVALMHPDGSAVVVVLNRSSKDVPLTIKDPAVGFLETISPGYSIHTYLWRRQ
Chain of 3',5'-cyclic-AMP phosphodiesterase 4B (Homo sapiens) (Q07343 whole entry, looked up): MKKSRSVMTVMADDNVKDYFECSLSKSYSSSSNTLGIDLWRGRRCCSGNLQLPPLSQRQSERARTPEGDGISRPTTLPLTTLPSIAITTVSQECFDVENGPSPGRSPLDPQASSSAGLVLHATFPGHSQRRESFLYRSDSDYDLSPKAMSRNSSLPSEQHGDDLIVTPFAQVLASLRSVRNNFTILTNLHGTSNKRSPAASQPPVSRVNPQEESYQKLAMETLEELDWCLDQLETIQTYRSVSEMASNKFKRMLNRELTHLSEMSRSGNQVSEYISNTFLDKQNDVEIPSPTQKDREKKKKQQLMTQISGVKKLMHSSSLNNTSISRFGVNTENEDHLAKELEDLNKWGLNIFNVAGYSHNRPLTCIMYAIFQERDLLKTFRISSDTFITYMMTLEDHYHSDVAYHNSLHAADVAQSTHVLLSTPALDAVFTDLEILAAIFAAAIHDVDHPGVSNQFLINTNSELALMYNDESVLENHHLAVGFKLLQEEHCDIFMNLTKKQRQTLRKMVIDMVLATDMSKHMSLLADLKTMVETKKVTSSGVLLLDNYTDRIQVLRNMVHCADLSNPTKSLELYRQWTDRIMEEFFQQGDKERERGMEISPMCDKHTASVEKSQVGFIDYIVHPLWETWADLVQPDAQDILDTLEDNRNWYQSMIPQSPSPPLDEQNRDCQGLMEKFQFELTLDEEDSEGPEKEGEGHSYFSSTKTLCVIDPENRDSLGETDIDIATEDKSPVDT
Chain of Cytochrome P450 2C19 (Homo sapiens) (P33261 whole entry, looked up): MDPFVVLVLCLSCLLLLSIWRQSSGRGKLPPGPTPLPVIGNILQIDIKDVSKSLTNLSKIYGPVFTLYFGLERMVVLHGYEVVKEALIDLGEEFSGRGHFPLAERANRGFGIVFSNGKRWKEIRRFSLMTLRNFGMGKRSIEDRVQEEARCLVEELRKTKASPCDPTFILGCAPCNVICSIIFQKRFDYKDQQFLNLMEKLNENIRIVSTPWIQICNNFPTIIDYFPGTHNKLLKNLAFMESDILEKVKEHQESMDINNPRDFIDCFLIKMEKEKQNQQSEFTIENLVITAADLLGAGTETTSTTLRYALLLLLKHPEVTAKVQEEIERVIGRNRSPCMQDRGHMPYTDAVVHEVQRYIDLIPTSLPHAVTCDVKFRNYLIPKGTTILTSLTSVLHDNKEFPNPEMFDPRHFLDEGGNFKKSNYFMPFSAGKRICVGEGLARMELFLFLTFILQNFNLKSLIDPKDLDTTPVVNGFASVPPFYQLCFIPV
Chain of Cytochrome P450 3A4 (Homo sapiens) (P08684 whole entry, looked up): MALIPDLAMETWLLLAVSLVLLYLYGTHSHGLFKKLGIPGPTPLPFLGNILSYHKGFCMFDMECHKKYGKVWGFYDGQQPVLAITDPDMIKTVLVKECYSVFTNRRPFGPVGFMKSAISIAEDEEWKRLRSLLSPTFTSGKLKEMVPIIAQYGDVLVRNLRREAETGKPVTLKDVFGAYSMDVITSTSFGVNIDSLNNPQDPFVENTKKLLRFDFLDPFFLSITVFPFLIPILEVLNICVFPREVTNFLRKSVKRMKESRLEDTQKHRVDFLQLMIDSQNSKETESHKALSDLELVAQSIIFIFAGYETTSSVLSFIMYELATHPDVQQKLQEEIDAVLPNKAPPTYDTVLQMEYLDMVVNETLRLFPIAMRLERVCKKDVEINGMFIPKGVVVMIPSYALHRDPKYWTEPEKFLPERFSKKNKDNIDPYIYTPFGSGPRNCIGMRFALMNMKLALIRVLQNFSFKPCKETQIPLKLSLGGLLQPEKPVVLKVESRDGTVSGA
Chain of Cytochrome P450 2C9 (Homo sapiens) (P11712 whole entry, looked up): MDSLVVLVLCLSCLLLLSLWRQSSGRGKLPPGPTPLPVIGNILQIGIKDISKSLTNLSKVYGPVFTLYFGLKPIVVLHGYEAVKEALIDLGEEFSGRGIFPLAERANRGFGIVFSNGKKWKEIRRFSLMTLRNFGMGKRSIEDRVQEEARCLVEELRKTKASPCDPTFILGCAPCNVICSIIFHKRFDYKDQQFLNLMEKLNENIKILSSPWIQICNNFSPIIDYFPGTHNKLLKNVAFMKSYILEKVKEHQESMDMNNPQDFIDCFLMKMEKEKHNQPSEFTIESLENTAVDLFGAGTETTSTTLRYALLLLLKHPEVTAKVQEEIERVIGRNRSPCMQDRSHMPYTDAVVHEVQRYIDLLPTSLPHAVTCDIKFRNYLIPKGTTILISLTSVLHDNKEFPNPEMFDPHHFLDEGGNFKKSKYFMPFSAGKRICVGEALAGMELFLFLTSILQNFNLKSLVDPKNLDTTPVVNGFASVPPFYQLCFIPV

Take `c1ccc([C@H](c2cccc3c2ccc2ccccc23)[C@H](c2ccccc2)c2cccc3c2ccc2ccccc23)cc1`: the Potency is more than 11.4 µM in test [1], more than 46 µM in [5] and more than 9.22 µM in test [6]. In addition, the activity change, negative = inhibition in test [2] is 15.9%; in test [4] it was -0.573%. Further, the Potency entry in [3], in test [7] and in test [8] was “inactive” each time.
On to `C[C@@]12CCC(=O)C=C1CC[C@H]1[C@@H]2[C@@H](O)C[C@]2(C)[C@@H]1CC[C@@]2(O)C(=O)CO`, for which the Potency in test [1] is more than 11.4 µM. Also, the values for the activity change, negative = inhibition in [2] and in test [4] were -10.2% and 14%, respectively. Besides, the Potency result in [3], in [7], in test [8] and in [10] was “inactive” in each case. In addition, the activity, negative = inhibition in [9] is 4.86%.
For `ON(CCc1ccncc1)Cc1ccccc1`, the Potency in test [1] is more than 11.4 µM; in test [3] it was 1 µM (active); in test [5], more than 46 µM; in [6], more than 9.22 µM; in test [11], 3.98 µM (active); in test [10], 0.316 µM (active). For the same molecule, the activity change, negative = inhibition in test [2] is -5.59%; in test [4], 9.66%. The Potency entry in test [7] and in test [8] was “inactive” in each case.
Turning to `CC(C)CSC[C@@H]1O[C@H](n2cnc3c(N)nccc32)[C@H](O)[C@@H]1O`, the Potency in test [1] was more than 11.4 µM; in test [5] it was more than 46 µM; in [6], more than 9.22 µM. In addition, the activity change, negative = inhibition is 4.75% in [2] and 12.1% in test [4]. The Potency entry in test [3], in test [7] and in test [8] was “inactive” in each case.
As to `CCNc1ncc2nc(C)c(=O)n(Cc3cccc(OC)c3)c2n1`, the Potency in test [1] was more than 11.4 µM; in test [3] it was 3.16 µM (active); in test [5], more than 9.22 µM; in [6], more than 46 µM; in test [12] it was 7.94 µM (active). Moreover, the values for the activity change, negative = inhibition in test [2] and in test [4] were -13.2% and -2.59%, respectively. In addition, the Potency entry in test [7] and in [8] was “inactive” in each case.
Regarding `NC(N)=NC(N)=Nc1ccc(S(N)(=O)=O)cc1`, the values for the Potency in test [1], in [5] and in test [6] were more than 11.4 µM, more than 46 µM and more than 9.22 µM, respectively. Also, the activity change, negative = inhibition in [2] was 3.63%; in test [4], 3.86%. The Potency entry in test [3], in test [7] and in [8] was “inactive” throughout.
Turning to `N#[N+]c1ccc(Nc2ccccc2)cc1`, in test [1], the Potency is more than 11.4 µM. In addition, the activity change, negative = inhibition in test [2] was -0.339%; in test [4] it was -28.8%. Moreover, the Potency result in test [3], in test [7] and in [8] was “inactive” each time. Further, the activity, negative = inhibition in test [9] was -16.1%.
Regarding `S=C(CSc1ccccc1)Nc1cccc2ccccc12`, the Potency was more than 11.4 µM in [1]; 1.26 µM (active) in [3]; more than 46 µM in test [5]; more than 9.22 µM in test [6]; 0.794 µM (active) in test [10]. Besides, the activity change, negative = inhibition in test [2] is 8.58%; in test [4], -12.1%. For the same molecule, the Potency entry in [7], in test [8] and in [13] was “inactive” throughout.
